In PubChem BioAssay AID743293 (Broad Institute, 2014):
Entries with a potency or affinity are not part of this list. Active and inactive are the calls of the source.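 How the source made its calls: active means compounds lowering fluorescence with a fitted half-maximal concentration at or below a set limit tied to top dose; inconclusive means flat curve with 30 to 70% inhibition, or poor fit; inactive means the rest.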

Each molecule was assayed against Caspase-9 (Homo sapiens) (UniProt P55211) (assay: caspase-9 enzyme inhibition, dose response, selectivity assay for caspase-6 inhibitor project, biochemical, fluorescence, plate reader, cherry-picked samples (AID 743293)). Conditions: purified caspase-9, Z-LEHD-R110 cleavage fluorescence; series mostly up to 35 µM.
Caspase-9 (Homo sapiens), sequence (P55211 whole entry, looked up): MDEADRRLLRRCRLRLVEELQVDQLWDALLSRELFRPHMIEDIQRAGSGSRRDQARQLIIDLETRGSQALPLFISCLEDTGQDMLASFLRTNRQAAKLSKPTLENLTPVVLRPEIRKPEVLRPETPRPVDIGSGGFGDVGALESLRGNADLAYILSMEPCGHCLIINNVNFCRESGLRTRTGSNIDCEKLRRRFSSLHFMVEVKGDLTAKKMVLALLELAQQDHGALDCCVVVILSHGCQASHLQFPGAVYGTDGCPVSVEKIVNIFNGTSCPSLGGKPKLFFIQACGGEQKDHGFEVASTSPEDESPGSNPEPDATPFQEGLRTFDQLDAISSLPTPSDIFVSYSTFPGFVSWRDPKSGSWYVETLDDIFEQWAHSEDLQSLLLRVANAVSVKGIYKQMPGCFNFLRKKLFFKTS
`O=S(=O)(O)c1cc(O)c2cc(Nc3ccccc3)ccc2c1` was tested, and the outcome was “inactive”. For `Cc1ccc(NC(=O)CN(C)C(=O)c2cccc(-n3cccc3)c2)cc1`, the outcome was “inactive”. `CN(CC(=O)Nc1ccccc1Cl)C(=O)COC(=O)c1ccc([N+](=O)[O-])s1` was tested, and the outcome was “inactive”. `COc1cc(C)c2c(c1C=O)Oc1c(c(C)c(O)c3c1C(O)OC3=O)OC2=O` (stereo not given) was tested, and the outcome was “inactive”. `COCCn1c2nc(=O)n(-c3ccccc3)c(=O)c-2nc2ccccc21` was tested, and the outcome was “inactive”. For `CCOC(=O)c1sc2nc(OCCN3CCOCC3)cc(C)c2c1N`, the outcome was “inactive”. `O=C(COC(=O)c1ccccc1)Nc1ncc([N+](=O)[O-])s1` was tested, and the outcome was “inactive”. For `CO[C@H]1CN(C)C(=O)c2cc(NC(C)=O)ccc2OC[C@@H](C)N(C(=O)CC2CC2)C[C@H]1C`, the outcome was “inactive”. `Cc1[nH]nc(S(=O)CC(=O)O)c1[N+](=O)[O-]` (stereo not given) was tested, and the outcome was “inactive”. `Nc1ccc(Nc2ccccc2)c(S(=O)(=O)O)c1` was tested, and the outcome was “inactive”. With `O=C(O)Cc1ccc(-n2cccc2)cc1` the outcome was “inactive”. In the case of `Cc1c(CCC(=O)O)c(=O)oc2c(C)c(OCc3ccccc3Cl)ccc12`, the outcome is reported as “inactive”. For `Cc1ccc(S(=O)(=O)Nc2csc(C)c2C(=O)O)cc1`, the outcome was “inactive”. `O=C(Nc1ccc(S(=O)(=O)Nc2cnc3ccccc3n2)cc1)c1ccc(Cl)c([N+](=O)[O-])c1` was tested, and the outcome was “inactive”. `[O-][n+]1onc2c1CCc1c-2nn(-c2ccccc2Cl)[n+]1[O-]` was tested, and the outcome was “inactive”. With `O=c1c(O)cccc2cc(O)c(O)c(O)c12` the outcome was “inactive”. With `Nc1cc2c(cc1Br)[nH]c(=O)c1ccccc12` the outcome was “inactive”. With `O=c1oc2ccccc2c2oc3cc(O)c(O)cc3c12` the outcome was “inactive”. For `CC(C)(C)c1ccc(NC(=O)COC(=O)c2ccc([N+](=O)[O-])s2)cc1`, the outcome was “inactive”. In the case of `O=C(Nc1ccc2nc3n(c(=O)c2c1)CCCCC3)c1c(F)ccc([N+](=O)[O-])c1F`, the outcome is reported as “inactive”. `CC(CNc1ccccc1O)C(=O)O` (stereo not given) was tested, and the outcome was “inactive”. `O=C(c1cccc(-n2cccc2)c1)N1CCN(S(=O)(=O)c2ccccc2)CC1` was tested, and the outcome was “inactive”. For `CCCCN(C(=O)c1cccc(-n2cccc2)c1)c1c(N)n(Cc2ccccc2)c(=O)[nH]c1=O`, the outcome was “inactive”. In the case of `Cc1ccc(S(=O)c2ccc([N+](=O)[O-])c3nonc23)cc1` (stereo not given), the outcome is reported as “inactive”. With `CN(CC(=O)Nc1c(Cl)cccc1Cl)C(=O)c1cccc(-n2cccc2)c1` the outcome was “inactive”. With `CCCSC1=N/C(=C\c2ccc([N+](=O)[O-])o2)C(=O)S1` the outcome was “inactive”. With `Oc1cc2c(cc1O)[C@H]1c3ccc(O)c(O)c3OC[C@@]1(O)C2` the outcome was “inactive”. `Cc1oc2c(cc(NS(=O)(=O)c3ccc(C(C)C)cc3)c3ccccc32)c1C(=O)O` was tested, and the outcome was “inactive”. `C/C(CC(=O)N1CCCC1)=N\NC(=O)c1cc2ccccc2cc1O` was tested, and the outcome was “inactive”. For `O=c1c(CO)cc(CO)cc(CO)c1O`, the outcome was “inactive”.
